Results from PubChem BioAssay (NCI).
This is part of a sample that, as a whole, favours compounds with a hit. Of some 83,000 tested, about 20% had one in any assay.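 A percent growth of 40 corresponds to 60% growth inhibition; 0 means no net growth; -100 means all cells died. Active threshold: below 10.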 A number with no mark means an inactive call. Active and inactive are the calls of the source.

These compounds were tested on SK-MEL-28 melanoma (assay: NCI-60 one-dose screen, 48 h (100 = growth as untreated, 0 = no growth, -100 = all killed)). Details: 10 µM unless noted.
Description: Growth inhibition of the SK-MEL-28 human tumor cell line is measured as a screen for anti-cancer activity. Cells are grown in 96 well plates and exposed to the test compound for 48 hours. Compounds are tested at a single concentration, which is 10^-5 M for most compounds. The reported endpoint is percent growth (GI% or GIPRCNT), where numbers from 0 - 100% represent growth inhibition, and numbers from -100% - 0 represent cell death. For example, a value of 40 represents 60% growth inhibition. A value of 0 means no net growth occurred over the course of the experiment. A value of -40 indicates 40% of cells at the beginning of the experiment died by the end of the experiment. A value of -100 means all cells are dead at the end of the experiment.
NCI-60 Human Tumor Cell Lines Screen was performed using the standard one-dose NCI protocol, which is described in more detail at https://dtp.cancer.gov/discovery_development/nci-60/default.htm.
Compounds with GIPRCNT values below 10 were considered active. Activity score was based on GIPRCNT using the following formula: […]
Score is 0 for GIPRCNT values of 100 or above, 50 for GIPRCNT values of 0, and 100 for GIPRCNT values of -100.

| SMILES | growth |
| --- | --- |
| COc1ccc(Cn2cc(C(=O)N=Nc3c(O)[nH]c4c(C)cccc34)nn2)cc1 | 94.9% |
| Cn1cc(-c2csc(-c3cn(CCCN4CCOCC4)c4ccccc34)n2)c2cccnc21 | 88.6% |
| CCSc1oc(C)nc1[P+](c1ccccc1)(c1ccccc1)c1ccccc1 | 65.5% |
| O=C(O)c1ccc(-c2ccc(/C=N/Nc3nc(Nc4ccccc4)nc(N4CCCCC4)n3)o2)cc1 | 78.9% |
| O=C1c2ccccc2C(=O)c2c1cc1c(c2[N+](=O)[O-])OCO1 | 103% |
| CC(C)(C)n1cc(-c2ccnc(NCCCNS(=O)(=O)c3ccc(C(F)(F)F)cc3)c2)c(-c2cccc(F)c2)n1 | 96.9% |
| O=C(CCCCCNC(=O)c1cc(=O)c(O)co1)Nc1ccccc1 | 104% |
| CCN1C2CCC1/C(=C\c1ccc(F)cc1)C(=O)/C2=C/c1ccc(F)cc1 | 72.5% |
| C[C@H](C(=O)N(CCc1ccc(Cl)c(Cl)c1)Cc1cncs1)[C@@H]1CC[C@H](C[C@H](C)n2cc(CN3CCC(c4ccc(Cl)cc4)CC3)nn2)O1 | 102% |
| Cn1cc(-c2ccc(-c3cn(C)c4ccc(Cl)cc34)[nH]2)c2cc(Cl)ccc21 | -52.9% (active) |
| O=C(O)[C@@H](Cc1ccc2ccccc2c1)NC(=O)n1c2ccccc2c2ccccc21 | 63.3% |
| O=S(=O)(Nc1cc(Sc2cccc3cccnc23)c(O)c2ccccc12)c1ccccc1 | 0.27% (active) |
| CCCCNc1cc(-c2cn[nH]c2-c2cc(C)cc(OC)c2)nc(-c2cccnc2)n1 | 96.4% |
| CC(=O)O[C@H]1C[C@@H]2C(C)(C)C(=O)CC[C@@]2(C)c2ccc(C(C)C)cc21 | 121% |
| C=CCn1c(SCC(=O)Nc2ccc(/C(C)=N/O)cc2)nnc1-c1cc(-c2ccc(S(N)(=O)=O)cc2)nc2ccccc12 | 93.3% |
| COc1ccc(/C=C2\COc3ccc(O)cc3C2=O)cc1 | 102% |
| COc1cc(OC)c(/C=C/C(=O)c2c(O)cc(OC)c(C3CCN(C)CC3)c2OC)c(OC)c1 | -100% (active) |
| O=C(/C=C/c1ccccc1)c1ccc(Nc2nc(Nc3ccc(F)cc3)nc(Nc3ccc(Cl)cc3)n2)cc1 | 90.9% |
| N#Cc1nc(-c2ccccc2)oc1S(=O)(=O)N1CCN(c2ccc(F)cc2)CC1 | 94.7% |
| N=c1c(S(=O)(=O)c2ccccc2)cc2c(=O)n3ccccc3nc2n1CC1CCCO1 (stereo not given) | 108% |

| SMILES | growth |
| --- | --- |
| O=C(/C=C(O)/C=C/c1cccc2[nH]ccc12)/C=C/c1cccc2[nH]ccc12 | 97.6% |
| Cc1ccc(-c2nc3nc(-c4ccccc4)nc(N4CCCN(S(C)(=O)=O)CC4)c3o2)cc1 | 70.9% |
| N#Cc1c(-c2ccccc2)nc(SCC(O)CN2CCOCC2)nc1N1CCOCC1 (stereo not given) | 59.9% |
| C#CCOc1cccc(-c2ncnc3cc(NC(=O)C=C)ccc23)c1 | 70.5% |
| CCN1C(=O)N(CC)C2C1NN=c1s/c(=C3\C(=O)N(CC(C)C)c4ccccc43)c(=O)n12 (stereo not given) | 51% |
| Cc1ccc(C=C2C(=O)NC(=O)NC2=O)cc1 | 107% |
| O=C(NC1CC(F)C1)c1cc2cccnc2n1-c1ccc(Cl)c(Cl)c1 (stereo not given) | 117% |
| COC(=O)c1ccc(NC(=O)Nc2ccc(C(=O)OC)cc2)cc1 | 102% |
| Cc1[nH]c(C2CC(c3ccc(C(F)(F)F)c(F)c3)=NN2c2ccccc2)c(C)c1C(=O)NCC(F)(F)F (stereo not given) | 96.9% |
| Cc1ccc(/C=C/C(=O)c2cccc(OCCCOc3cccc(C(=O)/C=C/c4ccc(C)cc4)c3)c2)cc1 | 97.7% |
| CNC1=C([N+](=O)[O-])C(c2ccc(OC)cc2)C(C#N)=C(c2cccs2)O1 (stereo not given) | 122% |
| COC(=O)c1cc(Br)ccc1O | 107% |
| COc1ccc(/C=C(/C(=O)n2cnnn2)c2cc(OC)c(OC)c(OC)c2)cc1 | 43.8% |
| CCN(CC)CCN1C(=O)c2c(c(C)c3c(oc4ccc(OC)cc43)c2C)C1=O | 91.6% |
| CC(C)CCN(CCC(C)C)CC(O)c1cc2c(c3ccccc13)CCCC2 (stereo not given) | 94.7% |
| Cc1ccc(-c2nc(-c3cn(C)c4ncccc34)cs2)cc1 | -19.7% [100 µM] (active) |
| Cc1c2cccnc2c(C)c2c1c1cc(CO)ccc1n2C | 30.6% |
| C=C(CNCCO)[C@@H]1CC[C@]2(CO)CC[C@]3(C)[C@H](CC[C@@H]4[C@@]5(C)CCC(N)C(C)(C)[C@@H]5CC[C@]43C)[C@@H]12 (stereo not given in full) | -76.3% (active) |
| N#Cc1cccc(C2C3=C(COC3=O)N(CCO)c3cc4c(cc32)OCO4)c1 (stereo not given) | 55.2% |
| CC1=C(CCC(C)NCc2ccc(OCCCN3CCCCC3)cc2)C(C)(C)CCC1 (stereo not given) | -83.4% (active) |
